MCF10A rereplic = inducers of DNA re-replication in MCF 10A breast cells | MCF 10A DNA re-replication, Hoechst nuclear intensity, 48 h | Potency, µM (titrated, usually from 46.1 µM), actives largely listed as activators | 2.9% of 350,000 active; also: nearly all actives have a fitted effect of over 50% in size
KB-3-1 cytotox = KB-3-1 parental cell cytotoxicity | KB-3-1 viability, CellTiter-Glo ATP luminescence, 72 h | Potency, µM (highest dose often 46.1 µM), hits mostly cytotoxic | 1.4% of 400,000 active | AID 1347075; also: nearly all actives have a fitted effect of over 60% in size
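Parental KB-3-1 adenocarcinoma cells in phenol-red-free DMEM with 10% FBS were pin-treated with compounds at several concentrations, incubated 72 h at 37 °C, and viability read by CellTiter-Glo luminescence; concentration-effect curves were fitted after normalization.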
ELG1 DNA repair = blocks ELG1-dependent DNA repair in HEK293T cells | AID 504467 | HEK293T ELG1-luciferase reporter, luminescence, 16 h; DNA damage induced by 5-fluorouridine | Potency, µM (doses to about 46.1 µM), hits mostly inhibitors | 2.3% of 330,000 active; also: nearly all actives have a fitted effect of over 55% in size
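Overnight (16 hr) co-exposure of 2,000 cells/well to 5-fluorouridine and compound at 37 °C preceded detection. Luciferase was quantified via ONE-Glo luminescence; loss of signal denotes inhibition.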
SW480 rerep = induces DNA re-replication in SW480 colon adenocarcinoma cells; Potency, µM (doses to about 46.1 µM), hits mostly activators; SW480 DNA re-replication, Hoechst DNA content imaging, 48 h; 1.8% of 340,000 active; also: nearly all actives have a fitted effect of over 55% in size
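First, 250 cells per well were seeded. Next, compound or vehicle (23 nL) was pinned in, plates sat 48 hr at 37 C. Finally Hoechst was added for 40 min before fluorescence scanning.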
KB-V1 cytotox = KB-V1 MDR subline cytotoxicity | AID 1347076 | 3.4% of 400,000 active | Potency, µM (top dose mostly 46.1 µM), most hits filed as cytotoxic | KB-V1 MDR cells viability, CellTiter-Glo, 72 h; also: nearly all actives have a fitted effect of over 60% in size
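Drug-selected KB-V1 cells, grown in DMEM lacking phenol red with 10% FBS, receive compound titrations; after three days at 37 degrees C, surviving cell ATP is quantified by CellTiter-Glo luminescence and responses normalized and curve-fitted.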
Numbers stand for hits; n = inactive; u = inconclusive; x = no result given; ! = a repeat was not active; [ ] = dose if it differs, or a comment. The list is not random: actives were taken first. Their share in the collection is about 8.1%. Calls follow the shape of the dose curve; as a rule, active = well fitted curve in the direction sought with a large enough effect; inconclusive = small, poorly fitted or top-dose-only effect, or another doubt; inactive = no such curve, though single readings can be large; an effect the other way counts as inactive or inconclusive.

SMILES	MCF10A rereplic	KB-3-1 cytotox	ELG1 DNA repair	SW480 rerep	KB-V1 cytotox
COc1ccc(-c2ccc(C(=O)C3CC3)cc2)cc1	n	n	u	n	u
CC(C)Oc1cccc(C(=O)C2CCCN(C(=O)c3cc(C(F)(F)F)[nH]n3)C2)c1 (stereo unspecified)	n	u	n	n	21µM
CC(C)Oc1ccccc1NC(=O)CSc1nc2ccccc2c(=O)n1C	n	u	u	n	n
CCN(CC)c1ccc2c(O)cc(=O)oc2c1	n	n	n	n	n
Cc1ccc(Nc2nc(N)nc(CN3CCN(Cc4ccc5c(c4)OCO5)CC3)n2)cc1C	n	n	13µM	n	u
Cc1ccccc1C(=O)NNS(=O)(=O)c1cccc([N+](=O)[O-])c1	n	n	n	n	n
Cc1cccc(N2CCN(C(=O)c3cc(S(=O)(=O)N4CCOCC4)cn3C)CC2)c1C	u	n	n	n	n
CCOC(=O)c1c(NC(=O)Nc2ccc(C)cc2)sc2c1CCN(C)C2	u	n	n	18µM	n
CCOc1cc(C)c(S(=O)(=O)Nc2ccc(Cl)cn2)cc1C	23µM	n	n	n	u
Cc1ccc(S(=O)(=O)N2CCN(S(C)(=O)=O)CC2)cc1	n	n	x	u	n
C/C(=N\NC(=O)c1ccc(Cl)c(Cl)c1)c1ccccn1	n	u	u	u	n
CCc1ccc(C2=CC(c3cccc(Br)c3)n3nnnc3N2)cc1 (stereo unspecified)	x	n	x	x	n
CN(C)Cc1c(O)ccc2cc(-c3nc4ccccc4n3C)c(=O)oc12	5.8µM	n	u	3.7µM	n
CC1(C)CC(=O)C=C(c2ccccc2-c2ccc3cc[nH]c3c2)C1=O	x	n	x	x	u
COc1ccc(OC)c(CN(CCN2CCOCC2)C(=O)Nc2ccccc2)c1	u	n	u	n	u
CCOc1ccc(NS(=O)(=O)c2cc3c(cc2Cl)NC(=O)CO3)cc1	x	n	x	x	u
COc1ccccc1Nc1nc(NCc2ccco2)nc(N)c1[N+](=O)[O-]	n	n	18µM	n	u
COc1ccc(-n2ncc3c(=O)n(CC(=O)N(C(C)C)C(C)C)cnc32)cc1	n	n	n	n	n
CN(C)c1ccc(-c2nn3c(-c4cccnc4)nnc3s2)cc1	n	n	n	n	u
CCOC(=O)Cc1csc(NC(=O)c2cccc(OC)c2)n1	n	n	n	n	n
COCCNCC(=O)N1c2ccccc2Sc2ccccc21	n	n	n	n[9.22 µM]	n
CCOC(=O)c1c(-c2ccc(F)cc2)csc1NC(=O)CCN1CCOCC1	n	n	n	n	15µM
COc1ccc(CCn2c(C)cc(C(=O)CCl)c2C)cc1OC	6.5µM	u	n	5.8µM	u
Cc1c2c(n3c(nc4ccccc43)c1C#N)N(CCCN(C)C)CC2	14.6µM	n	n	9.2µM	u
COc1ccc(/C=N/NC(=O)c2cccnc2)cc1CSc1ccccn1	13µM	u	u	13µM	u
SMILES	MCF10A rereplic	KB-3-1 cytotox	ELG1 DNA repair	SW480 rerep	KB-V1 cytotox
O=C1CC(C(=O)Nc2ccc(Cl)cc2[N+](=O)[O-])C2(CCCCC2)O1 (stereo unspecified)	n	n	n	n	15µM
COc1ccc(C2=CC(=O)N(Nc3ccccc3)C2=O)cc1	u	n	u	4.1µM	n
COc1cccc(-c2ccc3c(N)c(C(=O)Nc4ccccc4C)sc3n2)c1	x	n	x	x	n
CN(Cc1ccon1)C(=O)C1CCN(C2CCN(CCCc3ccccc3)CC2)CC1	n	n	n	n	n
NS(=O)(=O)c1ccc(N2N=C(c3ccccc3)CC2c2ccccc2Cl)cc1 (stereo unspecified)	3.3µM	n	n	4.6µM	n
COc1ccc(C(=O)CSc2nnc(NC(=O)C3CC(=O)N(c4ccccc4)C3)s2)cc1 (stereo unspecified)	n	n	n	2.9µM	n
CC1=CC(=O)C(C(C)C)=C/C1=N/OS(=O)(=O)c1ccccc1	2.91µM	u	u	0.731µM	20.6µM
CC1CCN(CC(=O)N2c3ccccc3CC2C)CC1 (stereo unspecified)	n	n	n	n	n
CCOC(=O)c1cc(-c2cccc(C(F)(F)F)c2)nc2nc(SC)[nH]c(=O)c12	n	n	u	n	n
COc1ccc(NC(=O)C(=O)NCC2CCCN2S(=O)(=O)c2cc(C)ccc2C)cc1 (stereo unspecified)	u	5.8µM	u	16.4µM	5.8µM
Cc1ccc(-c2csc(NC(=O)c3ccno3)n2)cc1	n	n	u	n	n
